# Laboratory results as given in article PMC7862700, “An all-to-all approach to the identification of sequence-specific readers for epigenetic DNA modifications on cytosine”.
# Key:
# Assay in all cases: DAPPL (digital affinity profiling via proximity ligation, sequencing); 10 mM Tris-HCl pH 7.5, 50 mM NaCl, 1 mM DTT, 4% glycerol, room temperature, 30 min; GST-TFs on glutathione beads, 16-mer random dsDNA library, 0.1% formaldehyde crosslink after washing; high values mean tight binding
# EHF = molecular target: T1, EHF (Homo sapiens, UniProt Q9NZC4 1-300); details: protein: recombinant; tags: N-terminal GST; dsDNA, one strand shown
# T1 sequence: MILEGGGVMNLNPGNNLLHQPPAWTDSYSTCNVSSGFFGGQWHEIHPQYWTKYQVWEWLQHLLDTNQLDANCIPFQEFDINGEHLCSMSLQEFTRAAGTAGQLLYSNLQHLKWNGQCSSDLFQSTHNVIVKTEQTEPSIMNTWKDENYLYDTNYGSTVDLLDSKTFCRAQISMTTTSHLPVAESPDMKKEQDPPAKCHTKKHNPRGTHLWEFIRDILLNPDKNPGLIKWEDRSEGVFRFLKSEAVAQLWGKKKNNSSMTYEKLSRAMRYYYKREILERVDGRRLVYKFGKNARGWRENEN
# Procedure, shortened: (§1)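 Yeast served to express human transcription factors as GST fusions, which were then captured on glutathione beads and labelled with DNA barcodes. Pooled with a tag-only sample, they were incubated with 200 nmole of a 16-mer random double-stranded DNA library for 30 min at room temperature in Tris/NaCl/DTT/glycerol buffer, washed, crosslinked with 0.1% formaldehyde, ligated by proximity, amplified by PCR and sequenced. Dividing each hexamer's read frequency for a factor by its frequency for the tag-only sample gives the binding signal.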
# ELK3 = molecular target: T2, ELK3 (Homo sapiens, UniProt P41970 1-407); details: protein: recombinant; tags: N-terminal GST; dsDNA, one strand shown
# T2 sequence: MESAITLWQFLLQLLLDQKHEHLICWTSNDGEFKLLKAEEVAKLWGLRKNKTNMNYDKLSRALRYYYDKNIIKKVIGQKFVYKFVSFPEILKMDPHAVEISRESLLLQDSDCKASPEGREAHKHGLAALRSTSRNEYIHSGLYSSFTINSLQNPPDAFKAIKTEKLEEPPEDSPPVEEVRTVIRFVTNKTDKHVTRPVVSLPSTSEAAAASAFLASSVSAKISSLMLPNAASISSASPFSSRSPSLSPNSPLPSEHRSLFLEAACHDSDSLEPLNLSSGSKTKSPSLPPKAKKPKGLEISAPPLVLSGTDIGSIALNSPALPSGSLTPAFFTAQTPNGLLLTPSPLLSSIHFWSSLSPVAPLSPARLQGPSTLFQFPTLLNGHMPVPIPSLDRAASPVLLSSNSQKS
# Procedure, shortened: as §1
# HSF1 = HSF1 (Homo sapiens, UniProt Q00613 1-529); details: protein: recombinant; tags: N-terminal GST; chain copies: 3; dsDNA, one strand shown
# HSF1, sequence (Q00613 whole entry): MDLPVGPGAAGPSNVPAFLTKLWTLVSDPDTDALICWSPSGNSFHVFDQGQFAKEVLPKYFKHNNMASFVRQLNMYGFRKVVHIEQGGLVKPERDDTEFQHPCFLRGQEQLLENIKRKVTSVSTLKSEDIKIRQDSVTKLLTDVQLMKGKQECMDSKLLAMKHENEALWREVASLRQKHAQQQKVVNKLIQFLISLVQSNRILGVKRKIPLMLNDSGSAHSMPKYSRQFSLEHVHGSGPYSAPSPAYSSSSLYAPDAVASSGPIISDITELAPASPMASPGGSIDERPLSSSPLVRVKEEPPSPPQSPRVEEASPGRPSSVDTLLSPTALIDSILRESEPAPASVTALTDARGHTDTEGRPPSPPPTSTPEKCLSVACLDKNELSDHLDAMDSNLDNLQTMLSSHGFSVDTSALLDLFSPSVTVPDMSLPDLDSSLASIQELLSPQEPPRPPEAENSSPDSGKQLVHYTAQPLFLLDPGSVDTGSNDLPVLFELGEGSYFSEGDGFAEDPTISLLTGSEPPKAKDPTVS
# Procedure, shortened: as §1
# ELF4 = ELF4 (Homo sapiens, UniProt Q99607 1-663); details: protein: recombinant; tags: N-terminal GST; dsDNA, one strand shown
# ELF4, sequence (Q99607 whole entry): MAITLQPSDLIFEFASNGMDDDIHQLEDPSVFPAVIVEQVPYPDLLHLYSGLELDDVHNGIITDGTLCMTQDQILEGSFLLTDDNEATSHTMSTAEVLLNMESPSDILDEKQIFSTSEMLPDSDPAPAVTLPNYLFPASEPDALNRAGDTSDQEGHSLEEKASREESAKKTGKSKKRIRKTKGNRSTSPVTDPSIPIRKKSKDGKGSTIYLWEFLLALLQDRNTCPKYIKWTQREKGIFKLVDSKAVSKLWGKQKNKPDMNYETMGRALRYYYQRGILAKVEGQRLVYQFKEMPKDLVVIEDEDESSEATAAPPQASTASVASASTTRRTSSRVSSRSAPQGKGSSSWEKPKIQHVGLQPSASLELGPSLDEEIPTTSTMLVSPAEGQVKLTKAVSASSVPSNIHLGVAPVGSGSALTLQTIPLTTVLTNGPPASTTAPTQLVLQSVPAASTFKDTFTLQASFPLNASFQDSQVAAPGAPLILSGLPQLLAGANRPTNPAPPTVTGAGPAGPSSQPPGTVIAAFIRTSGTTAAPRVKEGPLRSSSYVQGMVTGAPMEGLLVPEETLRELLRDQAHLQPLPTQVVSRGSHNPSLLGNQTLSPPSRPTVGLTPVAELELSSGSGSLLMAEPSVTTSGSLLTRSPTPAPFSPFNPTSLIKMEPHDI
# Procedure, shortened: as §1
# ELK4 = molecular target: T3, ELK4 (Homo sapiens, UniProt P28324-2 1-405); details: protein: recombinant; tags: N-terminal GST; dsDNA, one strand shown
# T3 sequence: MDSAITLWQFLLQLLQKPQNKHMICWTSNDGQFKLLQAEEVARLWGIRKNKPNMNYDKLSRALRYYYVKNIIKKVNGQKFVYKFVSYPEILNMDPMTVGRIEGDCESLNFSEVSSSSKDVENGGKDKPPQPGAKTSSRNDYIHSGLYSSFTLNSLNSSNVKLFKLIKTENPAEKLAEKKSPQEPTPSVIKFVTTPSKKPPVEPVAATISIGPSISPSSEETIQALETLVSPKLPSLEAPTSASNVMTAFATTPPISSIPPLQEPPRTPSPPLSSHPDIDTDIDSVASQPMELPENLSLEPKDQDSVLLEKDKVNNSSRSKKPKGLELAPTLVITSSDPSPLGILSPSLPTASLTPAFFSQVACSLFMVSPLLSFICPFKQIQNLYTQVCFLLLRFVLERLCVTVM
# Procedure, shortened: as §1
# ELF3 = molecular target: T4, ELF3 (Homo sapiens, UniProt P78545 1-371); details: protein: recombinant; tags: N-terminal GST; dsDNA, one strand shown
# T4 sequence: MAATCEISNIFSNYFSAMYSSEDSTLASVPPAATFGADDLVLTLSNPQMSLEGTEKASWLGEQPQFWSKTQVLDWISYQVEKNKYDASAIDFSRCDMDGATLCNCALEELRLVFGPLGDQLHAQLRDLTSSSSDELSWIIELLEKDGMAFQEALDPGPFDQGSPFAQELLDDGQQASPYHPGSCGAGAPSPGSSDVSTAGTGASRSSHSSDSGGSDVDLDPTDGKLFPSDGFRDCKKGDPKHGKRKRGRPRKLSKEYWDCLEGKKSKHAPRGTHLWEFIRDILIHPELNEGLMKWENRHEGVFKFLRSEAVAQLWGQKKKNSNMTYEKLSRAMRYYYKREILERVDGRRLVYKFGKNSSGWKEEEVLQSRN
# Procedure, shortened: as §1
# CRX = CRX (Homo sapiens, UniProt O43186 1-299); details: protein: recombinant; tags: N-terminal GST; dsDNA, one strand shown
# CRX, sequence (O43186 whole entry): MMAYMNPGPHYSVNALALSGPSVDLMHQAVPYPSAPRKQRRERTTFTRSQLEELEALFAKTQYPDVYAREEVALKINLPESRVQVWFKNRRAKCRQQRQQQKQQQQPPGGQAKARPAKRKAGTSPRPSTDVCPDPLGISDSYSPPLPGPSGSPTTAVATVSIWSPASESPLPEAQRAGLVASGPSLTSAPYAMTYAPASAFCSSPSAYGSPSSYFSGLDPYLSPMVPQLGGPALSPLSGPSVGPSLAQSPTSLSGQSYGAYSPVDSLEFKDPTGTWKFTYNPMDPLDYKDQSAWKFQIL
# Procedure, shortened: as §1
# ERF = molecular target: T5, ERF (Homo sapiens, UniProt P50548 1-548); details: protein: recombinant; tags: N-terminal GST; dsDNA, one strand shown
# T5 sequence: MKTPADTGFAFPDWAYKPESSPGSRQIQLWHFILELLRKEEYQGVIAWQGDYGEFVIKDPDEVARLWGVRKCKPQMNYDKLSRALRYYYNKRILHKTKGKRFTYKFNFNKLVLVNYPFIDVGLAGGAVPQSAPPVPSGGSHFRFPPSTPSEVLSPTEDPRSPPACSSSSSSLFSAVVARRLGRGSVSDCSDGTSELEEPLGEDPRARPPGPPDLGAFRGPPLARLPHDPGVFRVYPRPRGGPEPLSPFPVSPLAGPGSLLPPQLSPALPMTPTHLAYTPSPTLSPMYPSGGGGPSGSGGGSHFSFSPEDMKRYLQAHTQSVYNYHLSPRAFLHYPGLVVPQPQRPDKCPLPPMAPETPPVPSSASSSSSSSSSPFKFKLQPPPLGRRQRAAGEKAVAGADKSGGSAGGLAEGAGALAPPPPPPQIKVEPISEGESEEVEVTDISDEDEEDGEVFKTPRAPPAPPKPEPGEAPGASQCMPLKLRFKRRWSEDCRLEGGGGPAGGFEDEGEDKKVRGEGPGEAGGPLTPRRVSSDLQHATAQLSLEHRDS
# Procedure, shortened: as §1
# ETV3L = molecular target: T6, ETV3L (Homo sapiens, UniProt Q6ZN32 1-361); details: protein: recombinant; tags: N-terminal GST; dsDNA, one strand shown
# T6 sequence: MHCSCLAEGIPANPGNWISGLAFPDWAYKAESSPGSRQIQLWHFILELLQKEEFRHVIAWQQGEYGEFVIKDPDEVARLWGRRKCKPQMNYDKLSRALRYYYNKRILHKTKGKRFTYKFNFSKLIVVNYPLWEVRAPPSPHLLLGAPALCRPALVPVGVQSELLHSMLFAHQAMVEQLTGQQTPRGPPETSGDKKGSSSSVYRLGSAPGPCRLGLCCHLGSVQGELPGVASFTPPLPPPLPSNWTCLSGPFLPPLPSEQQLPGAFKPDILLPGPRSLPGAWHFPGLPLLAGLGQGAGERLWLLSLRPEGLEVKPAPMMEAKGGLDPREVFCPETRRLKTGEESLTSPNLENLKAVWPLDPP
# Procedure, shortened: as §1
# ETV3 = molecular target: T7, ETV3 (Homo sapiens, UniProt P41162-2 1-143); details: protein: recombinant; tags: N-terminal GST; dsDNA, one strand shown
# T7 sequence: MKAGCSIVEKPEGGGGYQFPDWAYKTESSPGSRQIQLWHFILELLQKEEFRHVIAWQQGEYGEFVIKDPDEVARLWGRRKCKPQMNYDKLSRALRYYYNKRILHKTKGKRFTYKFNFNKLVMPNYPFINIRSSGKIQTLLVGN
# Procedure, shortened: as §1
sequence,measurement,setting,value
CCAGCT,binding signal,EHF,"1.06 fold enrichment (6-mer frequency, TF over GST control)"
same,binding signal,ELK3,"1.02 fold enrichment (6-mer frequency, TF over GST control)"
same,binding signal,HSF1,"1.03 fold enrichment (6-mer frequency, TF over GST control)"
same,binding signal,ELF4,"1.02 fold enrichment (6-mer frequency, TF over GST control)"
same,binding signal,ELK4,"1.14 fold enrichment (6-mer frequency, TF over GST control)"
same,binding signal,ELF3,"1.04 fold enrichment (6-mer frequency, TF over GST control)"
same,binding signal,CRX,"1.1 fold enrichment (6-mer frequency, TF over GST control)"
same,binding signal,ERF,"1.01 fold enrichment (6-mer frequency, TF over GST control)"
same,binding signal,ETV3L,"1.03 fold enrichment (6-mer frequency, TF over GST control)"
same,binding signal,ETV3,"1 fold enrichment (6-mer frequency, TF over GST control)"
